We go through 33 compounds from PubChem BioAssay (NCATS).

Several values for one entry are separate records, joined by “and”; a condition that tells them apart may be missing. Identical values can stand only once. Inconclusive results are not listed. The source holds several records for some structures; these can differ, active in one and inactive in another. Unmarked numbers belong to inactive results. Activity calls are given as the source filed them. The call rests on the fitted dose curve; in most records, active means well fitted inhibition curve with a large enough effect; inconclusive means small, poorly fitted or top-dose-only effect; inactive means flat fitted curve, though single readings scatter.
On the % scale 0 is the no-effect control and ±100 the full control effect; potency means the concentration at half of the fitted maximal effect.

The test system of the assay is KB-3-1. In words: Cytotoxic Profiling of Annotated Libraries Using Quantitative High-Throughput Screening (AID 1296008). Further: nearly all actives have a fitted effect of over 60% in size. Particulars: Five cell lines viability, CellTiter-Glo ATP luminescence, 48-72 h; max response: hits give low values. The source says: Cell-based phenotypic screening is a commonly used approach to discover biological pathways, novel drug targets, chemical probes and high-quality hit-to-lead molecules. Many hits identified from high-throughput screening campaign are ruled out through a series of follow-up potency, selectivity/specificity, and cytotoxicity assays. Prioritization of molecules with little or no cytotoxicity for a more in-depth downstream evaluation influence the future direction of projects, so cytotoxicity profiling of the screening libraries at early stage is essential for increasing the likelihood of candidate success. […] For the annotated library, we also examined the primary targets and mechanistic pathways regularly associated with cell death. To our knowledge, this is the first study to use high-throughput screening to profile large libraries for cytotoxicity assessment in both normal and cancer cell lines. In summary, the results generated here constitutes a valuable resource for the scientific community and provides insight on identifying cytotoxic compounds with particular mechanisms of action, and prioritizing compounds with suitable cytotoxicity profile for further evaluation.
A pintool (Kalypsys) was used to transfer 23 nL of compound solution to the 1536-well assay plates. After 48 or 72 hr incubation at 37 degree Celsius, 5% CO2 and 95% humidity, 2.5 uL of CellTiter-Glo (Promega) was dispensed into each well using a dispenser (Aspect Automation, St. Paul, MN) with solenoid valves (Lee Valves, Westbrook CT). Plates were left at room temperature for 10 min before imaging the ATP-coupled luminescence using a ViewLux microplate imager (PerkinElmer, Waltham, MA).
On the technique in general: Cellular ATP, detected with luciferase, serves as a proxy for viable cell number.
For `Cc1ccc(C(=O)Nc2ccc(S(=O)(=O)O)c3cc(S(=O)(=O)O)cc(S(=O)(=O)O)c23)cc1NC(=O)c1cccc(NC(=O)Nc2cccc(C(=O)Nc3cc(C(=O)Nc4ccc(S(=O)(=O)O)c5cc(S(=O)(=O)O)cc(S(=O)(=O)O)c45)ccc3C)c2)c1`, the max response was 9.63% and 6.6%.
As for `CCCCc1oc2ccccc2c1C(=O)c1cc(I)c(OCCN(CC)CC)c(I)c1`, the max response was -16.7% and -5.99% and -5.01%.
`Clc1ccccc1C(c1ccccc1)(c1ccccc1)n1ccnc1`: the max response was -12.5%.
In the case of `CC1(C)O[C@H]2CC(=O)OC[C@]23[C@H]2CC[C@@]4(C)[C@H](c5ccoc5)OC(=O)[C@H]5O[C@]54[C@]2(C)C(=O)C[C@@H]13`, the max response was -3.61% and 0.55%; the result was inactive.
In the case of `CC(=O)OCC(CCn1cnc2cnc(N)nc21)COC(C)=O`, the max response was 12.3% and 3.49%.
For the compound `NC(=O)NO`, the Potency was 6.62 µM (active) and the max response was 2.92%.
As to `NC12CC3CC(CC(C3)C1)C2`, the max response was 5.54% and 19.1%.
Take `Cc1cnc(C(=O)NCCc2ccc(S(=O)(=O)NC(=O)NC3CCCCC3)cc2)cn1`: the max response is -28.8% and 2.82%.
Take `NCCc1cnc[nH]1`: the compound was called inactive and the max response is -8.33%.
For the compound `CC(CCc1ccc(O)cc1)NCCc1ccc(O)c(O)c1` (stereo not given), the max response was -2.1%.
Regarding `CN(C)C(=N)N=C(N)N`, the max response is -1.82% and 7.62%.
Consider `CN1CCC(=C2c3ccccc3C=Cc3ccccc32)CC1`, for which the max response is 25.1% and -12.3%.
In the case of `Clc1ccc2c(c1)C(N1CCNCC1)=Nc1ccccc1O2`, the max response is 6.74% and 1.6%.
Consider `NCCS(=O)(=O)O`, for which the max response is 9.43%.
In the case of `COc1ccc(CCN(C)CCCC(C#N)(c2ccc(OC)c(OC)c2)C(C)C)cc1OC` (stereo not given), the max response is -13.1% and 17.7%.
In the case of `CC1(CN2CCC(n3c(=O)[nH]c4ccccc43)CC2)OCc2ccccc2-n2cccc21` (stereo not given), the max response was -2.15% and -10%.
Turning to `COc1ccc(C2CNC(=O)C2)cc1OC1CCCC1` (stereo not given), the max response is 0.0275% and -1.99%.
On to `COc1nc(C)nc(Cl)c1NC1=NCCN1`, for which the max response was 11.6% and 7.19%.
On the same count and under the same terms, as for `COc1ccc2[nH]cc(CCNC(C)=O)c2c1`, the figure is 5.26% and 4.62%.
For `O=C1N(c2ccccc2)c2ccccc2C1(Cc1ccncc1)Cc1ccncc1`, the max response is 0.123% and the outcome was inactive.
As to `CC1COc2c(N3CCN(C)CC3)c(F)cc3c(=O)c(C(=O)O)cn1c23` (stereo not given), the max response is 21.2% and the call was inactive.
In the case of `O=C1Cc2cc(CCN3CCN(c4nsc5ccccc45)CC3)c(Cl)cc2N1`, the max response was 2.45% [middle of 4 runs].
Take `Nc1ccn([C@H]2CC[C@@H](CO)O2)c(=O)n1`: the outcome was inactive and the max response was -19.7%.
Turning to `CN(CCOc1ccc(NS(C)(=O)=O)cc1)CCc1ccc(NS(C)(=O)=O)cc1`, the max response was -3.43%.
As to `CN(Cc1cnc2nc(N)nc(N)c2n1)c1ccc(C(=O)N[C@@H](CCC(=O)O)C(=O)O)cc1`, the Potency was 0.0372 µM (active).
In the case of `O=C(c1ccc(OCCN2CCCCC2)cc1)c1c(-c2ccc(O)cc2)sc2cc(O)ccc12`, the max response is -14.1% and -7.5%.
Regarding `O=c1c(-c2ccc(O)cc2)coc2cc(O)cc(O)c12`, the outcome was inactive and the max response was 32.1%.
In the case of `CC(C)NCC(O)COc1ccc(CCOCC2CC2)cc1` (stereo not given), the max response was 1.84%.
For the compound `Cn1ccc2cc3c(cc21)CCN3C(=O)Nc1cccnc1`, the max response was 29.1% and 8.13%.
With `NC(=O)OCC(COC(N)=O)c1ccccc1`, the max response is -1.19%.
Take `COC(=O)Nc1nc2ccc(C(=O)c3cccs3)cc2[nH]1`: the Potency is 16.6 nM (active) and 231 nM (active).
Consider `O=c1[nH]cc(F)c(=O)[nH]1`, for which the max response is 22.7% and -20.8%.
On the same count and under the same terms, the value for `COc1cc2nc(N3CCN(C(=O)C4COc5ccccc5O4)CC3)nc(N)c2cc1OC` (stereo not given) was 19.6% and -6.62%.
